Results as given in PubChem BioAssay AID1159580 (chemical genetic matrix, 2015).
Among all 5,500 compounds or so, about 2,000 (36%) were called active. Not shown: some 18% with an inconclusive outcome. Cut-off read from the data, not from the text of the source: active = normalized growth mostly below about 0.91 (no sharp cut-off); inconclusive = no clear call, values can overlap the other calls; inactive = mostly above about 0.92. This is one part of the list.

Test: chemical genetic growth profiling, strain panel (AID 1159580);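 note: tested at 20 µM; growth read once vehicle control cultures reached saturation at 30 °C; 1 = growth at the plate median or of vehicle wells; lower values mean less growth of the strain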
Conditions: S. cerevisiae deletion strains, growth OD

Measured: normalized growth

O=C(/C=C/c1ccc(O)c(O)c1)OCCc1ccccc1
active: locus YAL026C, strain drs2, hits give low values 0.671 | locus YAL030W, strain snc1, hits give low values 0.889 | locus YBL061C, strain skt5, hits give low values 0.767 | locus YBR009C, strain hhf1, hits give low values 0.781 | locus YBR023C, strain chs3, hits give low values 0.774 | locus YBR231C, strain swc5, hits give low values 0.587 | locus YBR279W, strain paf1, hits give low values 0.848 | locus YCL011C, strain gbp2, hits give low values 0.751 | locus YCL016C, strain dcc1, hits give low values 0.774 | locus YCL061C, strain MRC1, hits give low values 0.851 | locus YCL069W, strain vba3, hits give low values 0.913 | locus YCR088W, strain abp1, hits give low values 0.841 | locus YDR069C, strain doa4, hits give low values 0.804 | locus YDR137W, strain rgp1, hits give low values 0.589 | locus YDR195W, strain ref2 1.19 [resistant] | locus YDR297W, strain sur2, hits give low values 0.87 | locus YDR334W, strain swr1, hits give low values 0.641 | locus YDR335W, strain msn5, hits give low values 0.868 | locus YDR392W, strain spt3, hits give low values 0.116 | locus YEL003W, strain gim4, hits give low values 0.691 | locus YEL061C, strain CIN8 (second series), hits give low values 0.693 | locus YER002W, strain NOP16, hits give low values 0.896 | locus YER015W, strain faa2, hits give low values 0.775 | locus YER016W, strain bim1, hits give low values 0.868 | locus YER111C, strain swi4, hits give low values 0.808 | locus YER155C, strain BEM2 (second series), hits give low values 0.463 | locus YGL173C, strain kem1, hits give low values 0.796 | locus YGL227W, strain vid30, hits give low values 0.287 | locus YGL253W, strain hxk2, hits give low values 0.749 | locus YGR078C, strain PAC10, hits give low values 0.881 | locus YGR229C, strain SMI1, hits give low values 0.357 | locus YHR013C, strain ard1, hits give low values 0.683 | locus YHR027C, strain rpn1, hits give low values 0.857 | locus YHR030C, strain SLT2, hits give low values 0.837 | locus YHR079C, strain IRE1, hits give low values 0.803 | locus YHR142W, strain chs7, hits give low values 0.592 | locus YJL092W, strain hpr5, hits give low values 0.891 | locus YJL095W, strain BCK1 (second series), hits give low values 0.644 | locus YJL095W, strain BCK1, hits give low values 0.863 | locus YJL129C, strain trk1, hits give low values 0.522 | locus YJL164C, strain tpk1, hits give low values 0.766 | locus YJL166W, strain qcr8, hits give low values 0.807 | locus YJL187C, strain SWE1, hits give low values 0.851 | locus YJR066W, strain TOR1, hits give low values 0.742 | locus YJR075W, strain HOC1, hits give low values 0.858 | locus YKL160W, strain elf1, hits give low values 0.724 | locus YKR026C, strain gcn3, hits give low values 0.908 | locus YKR091W, strain srl3, hits give low values 0.928 | locus YLL001W, strain dnm1, hits give low values 0.832 | locus YLL026W, hits give low values 0.896 | locus YLL041C, strain sdh2, hits give low values 0.898 | locus YLR027C, strain aat2, hits give low values 0.774 | locus YLR221C, strain rsa3, hits give low values 0.69 | locus YLR258W, strain gsy2, hits give low values 0.844 | locus YLR262C, strain YPT6 (second series), hits give low values 0.493 | locus YLR320W, strain mms22, hits give low values 0.453 | locus YLR342W, strain FKS1, hits give low values 0.796 | locus YML120C, strain ndi1, hits give low values 0.686 | locus YMR058W, strain fet3, hits give low values 0.494 | locus YMR125W, strain sto1, hits give low values 0.615 | locus YMR129W, hits give low values 0.911 | locus YMR205C, strain PFK2, hits give low values 0.66 | locus YMR231W, strain pep5, hits give low values 0.759 | locus YNL071W, strain lat1, hits give low values 0.478 | locus YNL175C, strain NOP13, hits give low values 0.879 | locus YNL183C, strain NPR1, hits give low values 0.803 | locus YNL209W, strain ssb2, hits give low values 0.855 | locus YNL248C, strain rpa49, hits give low values 0.769 | locus YNL322C, strain KRE1, hits give low values 0.881 | locus YOR001W, strain rrp6, hits give low values 0.8 | locus YOR070C, strain gyp1, hits give low values 0.827 | locus YOR083W, strain WHI5 (second series), hits give low values 0.751 | locus YOR083W, strain WHI5, hits give low values 0.81 | locus YOR106W, strain vam3, hits give low values 0.573 | locus YOR231W, strain MKK1, hits give low values 0.857 | locus YOR265W, strain rbl2, hits give low values 0.881 | locus YOR270C, strain vph1, hits give low values 0.568 | locus YOR290C, strain snf2, hits give low values 0.748 | locus YPL051W, strain arl3, hits give low values 0.652 | locus YPL078C, strain atp4, hits give low values 0.855 | locus YPL240C, strain hsp82, hits give low values 0.845
inactive: locus YAL021C, strain ccr4, hits give low values 0.937 | locus YAL040C, strain CLN3, hits give low values 1.08 | locus YBR171W, strain sec66, hits give low values 0.911 | locus YDL005C, strain med2, hits give low values 0.964 | locus YDL040C, strain nat1, hits give low values 0.96 | locus YDR001C, strain nth1, hits give low values 0.933 | locus YDR159W, strain sac3, hits give low values 0.916 | locus YDR363W, strain ESC2, hits give low values 0.98 | locus YEL037C, strain rad23, hits give low values 0.938 | locus YFR010W, strain ubp6, hits give low values 0.906 | locus YGL167C, strain pmr1, hits give low values 0.941 | locus YGL240W, strain doc1, hits give low values 0.927 | locus YJL115W, strain asf1, hits give low values 0.989 | locus YJL154C, strain vps35, hits give low values 0.962 | locus YLR113W, strain HOG1, hits give low values 0.862 | locus YLR357W, strain rsc2, hits give low values 0.88 | locus YLR370C, strain arc18, hits give low values 0.944 | locus YLR384C, strain iki3, hits give low values 0.972 | locus YNL197C, strain WHI3, hits give low values 0.897 | locus YNL224C, strain SQS1, hits give low values 0.937 | locus YNL322C, strain KRE1 (second series), hits give low values 0.963 | locus YNR049C, strain mso1, hits give low values 0.944 | locus YOR080W, strain dia2, hits give low values 0.961 | locus YPL106C, strain sse1, hits give low values 0.882 | locus YPL241C, strain CIN2, hits give low values 0.964 | locus YPL256C, strain CLN2, hits give low values 0.854
